According to PubChem BioAssay AID1347434 (National Center for Advancing Translational Sciences (NCATS), 2020):
In all, about 1,200 compounds went through this assay and about 30 (2%) were called active. Where a call stands in place of a potency, no number is given. About 23% were inconclusive and are not listed. Calls follow the shape of the dose curve; as a rule, active = well fitted inhibition curve with a large enough effect; inconclusive = small, poorly fitted or top-dose-only effect; inactive = flat fitted curve, though single readings scatter. Many of the other results were omitted from the sample, so actives are more common in it than they were.

target: Single-stranded DNA cytosine deaminase (Homo sapiens) (UniProt Q9GZX7); test: Confirmatory qHTS assay for inhibitors of Activation Induced Cytidine Deaminase (AID): AID signals; conditions: recombinant AID, FRET deamination/UDG coupled fluorescence, 4 h; series mostly up to 115 µM
Sequence (Q9GZX7 whole entry, looked up): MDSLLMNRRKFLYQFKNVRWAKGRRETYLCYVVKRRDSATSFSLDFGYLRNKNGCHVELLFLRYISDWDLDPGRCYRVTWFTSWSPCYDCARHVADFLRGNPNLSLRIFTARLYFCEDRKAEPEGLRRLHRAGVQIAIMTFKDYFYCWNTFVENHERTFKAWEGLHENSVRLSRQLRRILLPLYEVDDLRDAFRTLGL
Excerpt: Assay Provider (PI) Patricia Gearhart Ph.D. National Institute on Aging National Institute of Health (NIH), Bethesda, MD Assay Provider (PI) Rahul Kohli Ph.D. Perelman School of Medicine University of Pennsylvania, Philadelphia, PA Activation-Induced Deaminase (AID) is a cytosine deaminase which converts cytosine into uracil within stretches of ssDNA. The presence of uracil in DNA initiates a cascade of mutagenic DNA repair to introduce point mutations and DNA double strand breaks. Specific targeting of AID to the immunoglobulin heavy chain loci (Igh) promotes mutagenesis in the antibody variable region for somatic hypermutation (SHM) or switch regions leading to class switch recombination (CSR). However, AID also plays a role in accumulating unnecessary mutations across the genome. Mis-targeting of AID results in the initiation of tumor development and leads to greater drug resistance among cancer cells when continually expressed. To identify an AID inhibitor, a small molecule library will be screened in collaboration with NCATS core facility at NIH. To confirm biological function, inhibitors will be examined in an in vitro murine B-cell activation assay and subsequent secondary validation screens. Top molecules will be further screened to identify inhibitory efficacy against a wild type primary splenocytes assay. Using these approaches, we hope to identify a small molecule with great efficacy and low toxicity for use as a molecular probe to further characterize AID's intricacies, or even as a therapeutic. A FRET based analysis of cytosine deamination, was developed to identify potential inhibitors of AID catalytic activity. This screen has two signal output, Read 1 evaluates the AID inhibition response. The second readout (Read 2) evaluates UDG response and is uses as a counterscreen to exclude false positive inhibitors. Inhibition in AID and inactivity in the UDG signal is the desired outcome for this assay.
PROTOCOL TABLE SEQUENCE No. (e.g., 1, 2, 3, etc.); […] (e.g., Cells, Incubation, Reagent, etc.); VALUE; DESCRIPTION 1a; Reagent; 3 uL; [4/3x] 1 uM AID/2.67 U/mL UDG 1b; Reagent; 3 uL; 2 U/mL UDG 1c; Reagent; 3 uL; 1 uM AID 2a; Compound; 46 nL; Follow-up plates (0.64 uM - 10 mM) 2b; Control; 46 nL; ATA (16.4 nM - 10 mM) 3; Time; 10 min; incubation at room temperature 4; Reagents; 1 uL; [4x] 250 nM DJC20 / 250 nM DJC23 [Substrate] 5; Time; 4 hr; incubation at room temperature 6; Reagent; 4 uL; [2x] 250 mM NaOH 7; Time; 15 sec; centrifuge at 1000 rpm 8; Time; 30 min; incubation at room temperature 9a; Detection; fluorescence (Read 1: AID); EnVision (PerkinElmer) plate reader, 540 excitation and 590 emission filters 9b; Detection; fluorescence (Read 2: UDG); EnVision (PerkinElmer) plate reader, 560 excitation and 665 emission filters NOTES (numbers refer to sequence above) 1a; Reagents were dispensed in a medium-binding black solid-bottom Greiner plates (789176F) using a BioRptr liquid dispenser. Dispense 3 uL of [4/3x] 1 uM AID (provided by Kohli lab) and [4/3x] 2 U/mL UDG (NEB M0280L) into columns 1, 2, 5 to 48. 1b; Dispense 3 uL of [4/3x] 2 U/mL UDG into column 3. 1c; Dispense 3 uL of [4/3x] 1 uM AID into column 4. 2a; Compound ([…] [uM]: 0.64; 3.2; 16; 80; 400; 2,000; 10,000; 20,000) double pin-transferred (Dip Factor = 2) using the Kalypsys (Wako USA) pintool equipped with a 1536 pinhead for a final concentration range of 7.32 nM - 114 uM. 2b; 10 mM Aurintricarboxylic Acid (Sigma A1895) (ATA, 8-point, n = 2, 1:2.5 dilution in column 2) double pin-transferred (Dip Factor = 2) using the Kalypsys (Wako USA) pintool equipped with a 1536 pinhead for a [final] range of 186 nM - 114 uM. 3; Room temperature incubation. 4; Dispense 1 uL of substrate mixture from the Kohli lab [4x] […] DJC20 and [4x] 250 nM DJC23 into columns 1 to 48 . 5; Room temperature incubation. 6; Dispense 4 uL of […] [2x] 250 mM NaOH into columns 1 to 48. 7; Centrifugation step to remove bubbles. […]
Potency is read from the fitted curve at half-maximal effect.

Compound | Potency
COc1cc(C(c2c(O)c3ccccc3oc2=O)c2c(C)n(C)n(-c3ccccc3)c2=O)ccc1O (stereo unspecified) | inactive
O=S1(=O)N(CCN2CC=C(c3c[nH]c4cc(F)ccc34)CC2)c2cccc3c2N1CCC3 | inactive
CN1CC[C@@]2(C)c3cc(O)ccc3N(C)C12 (stereo partly specified) | 22.4 µM (active)
COc1ccc2c(c[n+](C)c3c4cc5c(cc4ccc23)OCO5)c1OC | 17.8 µM (active)
NCC(O)c1cc(O)c(O)cc1F (stereo unspecified) | inactive
Cc1ccccc1CN1C(=O)CN=C(c2ccccc2)c2cc(Cl)ccc21 | inactive
Cc1ccc(NC(=O)N(Cc2ccc3c(c2)OCO3)C2CCN(Cc3ccccc3)CC2)cc1C | inactive
CC(=O)c1c(O)c(C)c(O)c(Cc2c(O)c3c(c(C(=O)/C=C/c4ccccc4)c2O)OC(C)(C)C=C3)c1O | 14.1 µM (active)
Cc1cccc(CN2C(=O)CN=C(c3ccccc3)c3cc(Cl)ccc32)c1 | inactive
Cc1c(C(c2ccc(Cl)cc2Cl)c2c(O)c3ccccc3oc2=O)c(=O)n(-c2ccccc2)n1C (stereo unspecified) | inactive
O=C(Nc1cc(C(F)(F)F)cc(C(F)(F)F)c1)c1cccn(Cc2ccccc2Cl)c1=O | inactive
CCCC1=Nc2cc(C(=O)NCCCN(CC)CC)ccc2Sc2ccccc21 | inactive
NC(Cc1cc(O)c(O)cc1O)C(=O)O (stereo unspecified) | 22.4 µM (active)
Cc1cccc(-c2nc(CN3C(=O)CN=C(c4ccccc4)c4ccccc43)c(C)o2)c1 | inactive
O=C(c1ccc2c(c1)N(Cc1ccc(F)cc1)C(=O)c1ccccc1S2)N1CCC2(CC1)OCCO2 | inactive
Cc1ccccc1CN1C(=O)C(C)N=C(c2ccccc2)c2ccccc21 (stereo unspecified) | inactive
